In PubChem BioAssay (NCI):
Compounds without any hit were thinned out: in the full panel of roughly 83,000, 20% have a hit.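 Step 1: grow cells in 96-well plates. Step 2: add test compound at a single concentration. Step 3: incubate 48 h. Step 4: record percent growth.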 Active and inactive are the calls of the source. How the source made its calls: active means growth percent below 10; inactive means the rest.

Tests used:
Assay in all cases: NCI-60 one-dose screen, 48 h (100 = growth as untreated, 0 = no growth, -100 = all killed)
Details in all cases: 10 µM unless noted
SR leukemia = tested on: SR leukemia
RPMI-8226 leukemia = tested on: RPMI-8226 leukemia
OVCAR-8 ovarian = tested on: OVCAR-8 ovarian
OVCAR-5 ovarian = tested on: OVCAR-5 ovarian
OVCAR-4 ovarian = tested on: OVCAR-4 ovarian
SK-OV-3 ovarian = tested on: SK-OV-3 ovarian
IGROV1 ovarian = tested on: IGROV1 ovarian
OVCAR-3 ovarian = tested on: OVCAR-3 ovarian
HS 578T breast = tested on: HS 578T breast
NCI/ADR-RES ovarian = tested on: NCI/ADR-RES ovarian

Measured: growth

O=C(NNC(=S)NC(=O)c1ccccc1)c1ccc(OCc2nc3ccc(Cl)cc3[nH]2)cc1
active: SR leukemia 0.144% | RPMI-8226 leukemia 5.01% | OVCAR-8 ovarian -9.91% | OVCAR-5 ovarian -43.7% | SK-OV-3 ovarian -17.5% | IGROV1 ovarian -46.5% | HS 578T breast 3.54% | NCI/ADR-RES ovarian -25.3%
inactive: OVCAR-4 ovarian 16.3% | OVCAR-3 ovarian 10.5%

Fc1cccc(CNc2nc(SCCN3CCOCC3)nc3c2cnn3CC(Cl)c2ccc(Br)cc2)c1 (stereo not given)
inactive: OVCAR-8 ovarian 32.6% | OVCAR-5 ovarian 59.9% | OVCAR-4 ovarian 27.3% | SK-OV-3 ovarian 51.3% | IGROV1 ovarian 52.2% | OVCAR-3 ovarian 49.7% | HS 578T breast 19.2% | NCI/ADR-RES ovarian 23%
active: SR leukemia -18.1% | RPMI-8226 leukemia 2.98%

COc1ccc(C(=O)NNC(=O)CSc2nc3sc4c(c3c(=O)n2-c2ccc(Cl)cc2)CCCC4)cc1
inactive: SR leukemia 48.2% | RPMI-8226 leukemia 79% | OVCAR-8 ovarian 24.3% | OVCAR-5 ovarian 78.9% | OVCAR-4 ovarian 78.6% | SK-OV-3 ovarian 70.4% | IGROV1 ovarian 89.2% | OVCAR-3 ovarian 106% | HS 578T breast 60.4% | NCI/ADR-RES ovarian 56.9%

Fc1ccc(Nc2nnc(-c3c[nH]c4ccccc34)o2)cc1
inactive: SR leukemia 70.4% | RPMI-8226 leukemia 24.7% | OVCAR-8 ovarian 85.5% | OVCAR-5 ovarian 105% | OVCAR-4 ovarian 81.1% | SK-OV-3 ovarian 83.6% | IGROV1 ovarian 50.8% | OVCAR-3 ovarian 107% | HS 578T breast 82% | NCI/ADR-RES ovarian 74.6%

Cn1cc(Nc2ncnc(-c3ccc(N4CCCC4)c(C#N)c3)n2)cn1
inactive: SR leukemia 28.7% | RPMI-8226 leukemia 83.9% | OVCAR-8 ovarian 84.4% | OVCAR-5 ovarian 85.4% | OVCAR-4 ovarian 78.9% | SK-OV-3 ovarian 76.4% | IGROV1 ovarian 51.7% | OVCAR-3 ovarian 81.6% | HS 578T breast 41.3% | NCI/ADR-RES ovarian 67.3%

O=C(Cn1c(-c2ccccc2)nc2ccccc21)N=Nc1c(O)[nH]c2ccc(Cl)cc12
active: SR leukemia -14.7% | OVCAR-8 ovarian -26.3% | OVCAR-4 ovarian -44.4% | SK-OV-3 ovarian -6.33% | IGROV1 ovarian 9.94% | OVCAR-3 ovarian 1.02% | HS 578T breast -16.2% | NCI/ADR-RES ovarian -43.2%
inactive: RPMI-8226 leukemia 20.4% | OVCAR-5 ovarian 18.5%

CCOc1ccc(-c2cc(-c3cc(C(C)C)c(O)cc3C)nn2-c2ccc(S(N)(=O)=O)cc2)cc1
active: SR leukemia 5.54% | NCI/ADR-RES ovarian 4.14%
inactive: RPMI-8226 leukemia 13.8% | OVCAR-8 ovarian 36.4% | OVCAR-5 ovarian 53% | OVCAR-4 ovarian 29.6% | SK-OV-3 ovarian 55.3% | IGROV1 ovarian 80.4% | OVCAR-3 ovarian 36.2% | HS 578T breast 35.9%

O=C(c1ccc(O)cc1)C1[C@H](c2ccc(Cl)cc2)[C@@H](c2ccccc2)NC12C(=O)Nc1ccccc12 (stereo not given in full)
active: SR leukemia -47.2% | RPMI-8226 leukemia -3.39% | OVCAR-5 ovarian 9.48% | OVCAR-4 ovarian 9.88% | IGROV1 ovarian 3.49% | OVCAR-3 ovarian 6.48% | HS 578T breast -11.8% | NCI/ADR-RES ovarian -35%
inactive: OVCAR-8 ovarian 12.5% | SK-OV-3 ovarian 43.7%

O=C(CSc1nnc(-c2ccc(-c3nc4ccccc4[nH]3)cc2)o1)Nc1ccc(Cl)cc1
active: SR leukemia 2.31% | RPMI-8226 leukemia 7.96% | OVCAR-8 ovarian -18%
inactive: OVCAR-5 ovarian 47.1% | OVCAR-4 ovarian 45.1% | SK-OV-3 ovarian 83.1% | IGROV1 ovarian 44.4% | OVCAR-3 ovarian 20.8% | HS 578T breast 63.1% | NCI/ADR-RES ovarian 30%

O=C(c1cc2cc(OCCCN3CCC3)ccc2[nH]1)N1C[C@@H](CCl)c2c1cc(OCc1ccccc1)c1ccccc21
active: SR leukemia -9.25% | RPMI-8226 leukemia -37.1% | OVCAR-8 ovarian -37.6% | OVCAR-5 ovarian -76.9% | OVCAR-4 ovarian -57.7% | SK-OV-3 ovarian -9.06% | IGROV1 ovarian -53.8% | OVCAR-3 ovarian -29.5% | HS 578T breast -8.06% | NCI/ADR-RES ovarian -34.9%

COc1cc2cc(C(=O)N3C[C@@H](CCl)c4c3cc(OC(=O)N(CCC(=O)N3CCN(C)CC3)C3CCCCC3)c3ccccc43)[nH]c2c(OC)c1OC
active: SR leukemia -38.8% | RPMI-8226 leukemia -30.3% | OVCAR-8 ovarian -48.3% | OVCAR-5 ovarian -59.1% | OVCAR-4 ovarian -83.5% | SK-OV-3 ovarian -57.7% | IGROV1 ovarian -59.2% | OVCAR-3 ovarian -65.3% | HS 578T breast -34% | NCI/ADR-RES ovarian -62.1%

CCOC(=O)c1ccc(NC(=S)NC(=O)c2ccc(NC(=O)C(C)C)cc2OC)cc1
active: SR leukemia 0.956% | RPMI-8226 leukemia 0.989%
inactive: OVCAR-8 ovarian 35.1% | OVCAR-5 ovarian 90.1% | OVCAR-4 ovarian 27.2% | SK-OV-3 ovarian 100% | IGROV1 ovarian 64.5% | OVCAR-3 ovarian 57.4% | HS 578T breast 86.7% | NCI/ADR-RES ovarian 23%

O=C(N=Nc1c(O)[nH]c2ccc(Cl)cc12)c1ccc2nc(-c3ccc(Cl)cc3)[nH]c2c1
active: OVCAR-8 ovarian -34.8% | OVCAR-4 ovarian -3.41% | IGROV1 ovarian -11.1% | OVCAR-3 ovarian -5.16%
inactive: SR leukemia 10.6% | RPMI-8226 leukemia 77.8% | OVCAR-5 ovarian 36.2% | SK-OV-3 ovarian 42% | HS 578T breast 12.2% | NCI/ADR-RES ovarian 94.7%
